# From PubChem BioAssay (NCI)
# This is part of a sample that, as a whole, favours compounds with a hit. Of some 83,000 tested, about 20% had one in any assay.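 The endpoint reported here, percent growth, reads 100 for growth as untreated, 0 for no net growth and -100 for all cells dead.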 Activity calls are given as the source filed them. Rule for the calls: active = growth percent below 10; inactive = the rest.
# Key:
# Test in all cases: NCI-60 one-dose screen, 48 h (100 = growth as untreated, 0 = no growth, -100 = all killed)
# Settings in all cases: 10 µM unless noted
# NCI-H23 lung = test system: NCI-H23 lung
# NCI-H226 lung = test system: NCI-H226 lung
# NCI-H322M lung = test system: NCI-H322M lung
# HOP-62 NSCLC = test system: HOP-62 NSCLC
# NCI-H460 lung = test system: NCI-H460 lung
# HOP-92 NSCLC = test system: HOP-92 NSCLC
# NCI-H522 lung = test system: NCI-H522 lung
# A549/ATCC NSCLC = test system: A549/ATCC NSCLC
# 786-0 renal = test system: 786-0 renal
# COLO 205 colon = test system: COLO 205 colon
Structure (SMILES),growth (NCI-H23 lung),growth (NCI-H226 lung),growth (NCI-H322M lung),growth (HOP-62 NSCLC),growth (NCI-H460 lung),growth (HOP-92 NSCLC),growth (NCI-H522 lung),growth (A549/ATCC NSCLC),growth (786-0 renal),growth (COLO 205 colon)
Cc1ccccc1OC(=O)c1cccc(Cl)c1,108% (inactive),108% (inactive),114% (inactive),145% (inactive),109% (inactive),101% (inactive),95.5% (inactive),102% (inactive),112% (inactive),129% (inactive)
CN(C)c1ccc(N=Nc2ccc3ccccc3c2)cc1,91.5% (inactive),79.9% (inactive),89.6% (inactive),110% (inactive),87.5% (inactive),82.1% (inactive),71.7% (inactive),92% (inactive),122% (inactive),73.7% (inactive)
CC1(C)CC[C@]2(C(=O)OC(=O)[C@]34CCC(C)(C)C[C@@H]3C3=CC[C@@H]5[C@@]6(C)CCC(=O)C(C)(C)[C@@H]6CC[C@@]5(C)[C@]3(C)CC4)CC[C@]3(C)C(=CC[C@@H]4[C@@]5(C)CCC(=O)C(C)(C)[C@@H]5CC[C@]43C)[C@H]2C1,58.9% [100 µM] (inactive),68.1% [100 µM] (inactive),86.9% [100 µM] (inactive),74.7% [100 µM] (inactive),58.3% [100 µM] (inactive),45.6% [100 µM] (inactive),56.2% [100 µM] (inactive),76.5% [100 µM] (inactive),64.1% [100 µM] (inactive),88.6% [100 µM] (inactive)
Nc1nc(N)c2c(n1)NC(c1ccc(F)cc1)C1CCc3ccccc3C1=N2 (stereo not given),51.1% (inactive),53.1% (inactive),67.3% (inactive),74.1% (inactive),26.2% (inactive),74.1% (inactive),101% (inactive),58.6% (inactive),60.9% (inactive),48.4% (inactive)
C=C(C)[C@@H]1CC[C@]2(C)[C@H](CC[C@@H]3[C@@H]([C@@](C)(O)CCC=C(C)C)CC[C@]32C)[C@@]1(C)CCC(=O)O,-5.71% [100 µM] (active),-41.5% [100 µM] (active),-6.31% [100 µM] (active),-61.4% [100 µM] (active),-34.9% [100 µM] (active),-49.4% [100 µM] (active),-13.6% [100 µM] (active),14.9% [100 µM] (inactive),1.09% [100 µM] (active),-69.5% [100 µM] (active)
COC(=O)[C@@H](NC(=O)NC(=O)NC(=O)CI)C(C)C,93.8% (inactive),85.1% (inactive),103% (inactive),86.3% (inactive),89.3% (inactive),-17.7% (active),-85.9% (active),94.6% (inactive),-25.1% (active),38.6% (inactive)
Cc1ccc(S(=O)(=O)Oc2ccc(Br)cc2Br)cc1,88% (inactive),85.5% (inactive),91.2% (inactive),76.6% (inactive),97.2% (inactive),82.3% (inactive),82.1% (inactive),64% (inactive),86.6% (inactive),63.9% (inactive)
COCCCNc1nc(NC(=O)c2cc(OC)cc(OC)c2)cc(-c2cccnc2)n1,98.6% (inactive),96.5% (inactive),92.8% (inactive),91.3% (inactive),95.2% (inactive),52.6% (inactive),76.5% (inactive),91.2% (inactive),83.3% (inactive),109% (inactive)
Cc1ccc(NC(=S)/N=c2/n(-c3ccccc3)nc3n2CCN3C2=NCCN2)cc1,104% (inactive),92.3% (inactive),103% (inactive),92.7% (inactive),104% (inactive),75.3% (inactive),96.7% (inactive),106% (inactive),53.5% (inactive),106% (inactive)
Ic1ccc2[nH]cc(SSc3c[nH]c4ccc(I)cc34)c2c1,17.9% (inactive),24.9% (inactive),57.8% (inactive),30.4% (inactive),-11.5% (active),-6.72% (active),-48% (active),21.8% (inactive),41.6% (inactive),-37.1% (active)
Cc1cnc(N)nc1OCCNC(=O)c1cccc(-c2ccc(S(=O)(=O)Nc3ccc4c(c3)N(C(=O)C3CC3)CCC4)cc2)c1,72.4% (inactive),72% (inactive),87.5% (inactive),79.8% (inactive),75.4% (inactive),41% (inactive),70.1% (inactive),79.7% (inactive),82.3% (inactive),99.1% (inactive)
O=C(N=c1n(-c2ccccc2)nc2n1CCN2C1=NCCN1)c1ccc(Cl)cc1,86.9% (inactive),93.3% (inactive),91.2% (inactive),91.6% (inactive),77.3% (inactive),61% (inactive),95.9% (inactive),83.4% (inactive),104% (inactive),62.2% (inactive)
COc1cc(-c2cc(-c3ccc(Nc4ncnc5cc(Cl)ccc45)cc3)nc(N3CCCCC3)n2)cc(OC)c1OC,102% (inactive),99.3% (inactive),95.5% (inactive),84.7% (inactive),94.7% (inactive),92% (inactive),75.3% (inactive),84.7% (inactive),98.9% (inactive),110% (inactive)
C#C[C@]1(O)CC[C@H]2[C@@H]3CC=C4c5nc(Nc6ncccn6)sc5CC[C@]4(C)[C@H]3CC[C@@]21C,77.8% (inactive),68.8% (inactive),74.3% (inactive),38.3% (inactive),31.2% (inactive),52.2% (inactive),81% (inactive),43.4% (inactive),-45.2% (active),92.4% (inactive)
CC(C)=CC/C=C(/C)[C@H]1CC[C@]2(C)[C@@H]1CC[C@@H]1[C@@]3(C)CCC(=O)NC(C)(C)[C@@H]3CC[C@]12C,13.6% [100 µM] (inactive),-1.12% [100 µM] (active),36.1% [100 µM] (inactive),14.3% [100 µM] (inactive),-16.7% [100 µM] (active),-6.9% [100 µM] (active),-58% [100 µM] (active),15.3% [100 µM] (inactive),-33% [100 µM] (active),-0.368% [100 µM] (active)
COc1cc(OC)cc(C(=O)Nc2cc(-c3cccnc3)nc(NCCCN3CCOCC3)n2)c1,91.7% (inactive),85.7% (inactive),90.9% (inactive),87.8% (inactive),95.3% (inactive),67.7% (inactive),92% (inactive),92.6% (inactive),84% (inactive),94.3% (inactive)
COc1cc2c(c(OC)c1OC)-c1cc(I)c(O)cc1[C@@H](NC(C)=O)CC2,48.8% (inactive),5.87% (active),70.3% (inactive),42% (inactive),3.02% (active),62.1% (inactive),-12.2% (active),14.9% (inactive),29.7% (inactive),-64% (active)
C=C(CC(=O)OC)C(C)=O,105% (inactive),104% (inactive),119% (inactive),98.7% (inactive),111% (inactive),112% (inactive),101% (inactive),114% (inactive),106% (inactive),116% (inactive)
COc1ccc(C2=C(c3cn(C)c4ccccc34)C(=O)OC2)cc1OC,54.6% (inactive),70.3% (inactive),65.5% (inactive),31.5% (inactive),29.6% (inactive),16.4% (inactive),13.3% (inactive),42.3% (inactive),41.2% (inactive),12.6% (inactive)
O=C(O)c1cc([N+](=O)[O-])ccc1Br,105% (inactive),97.8% (inactive),94.1% (inactive),109% (inactive),105% (inactive),91.4% (inactive),97.3% (inactive),101% (inactive),102% (inactive),115% (inactive)
COc1ccc(C2CC(c3ccc4ccccc4c3)=NN2c2nc(O)c(C3=c4cc(OC)ccc4=NC3=O)s2)cc1 (stereo not given),-29.8% (active),-70.6% (active),-17% (active),-60.7% (active),-39.8% (active),-67.7% (active),-74.1% (active),-72.4% (active),-73.3% (active),-73.3% (active)
CC1(C)C(=O)/C(=C\c2ccco2)C[C@]2(C)[C@H]3CC=C4[C@@H]5C[C@](C)(C(=O)O)CC[C@]5(C)CC[C@@]4(C)[C@]3(C)CC[C@@H]12,-64% [100 µM] (active),-29.3% [100 µM] (active),-91.9% [100 µM] (active),-67.7% [100 µM] (active),-73.5% [100 µM] (active),-82.8% [100 µM] (active),-64.4% [100 µM] (active),-67.6% [100 µM] (active),-53.6% [100 µM] (active),-62.2% [100 µM] (active)
